Test results from PubChem BioAssay AID1159580 (chemical genetic matrix, 2015).
Values joined by “and” are separate entries in the source; they are usually repeats but may differ in a detail not shown here. Equal entries are not always repeated. About 2,000 (36%) of roughly 5,500 compounds were called active. About 18% were inconclusive and are not listed. Rule as the data show it: active = normalized growth mostly below about 0.91 (no sharp cut-off); inconclusive = no clear call, values can overlap the other calls; inactive = mostly above about 0.92. The list shows a part of the results.

Test: chemical genetic growth profiling, strain panel (AID 1159580);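 also: tested at 20 µM; growth read once vehicle control cultures reached saturation at 30 °C; 1 = growth at the plate median or of vehicle wells; lower values mean less growth of the strain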
Settings: S. cerevisiae deletion strains, growth OD

Measured: normalized growth

O=C1OC(c2ccc(O)cc2)(c2ccc(O)cc2)c2ccccc21
inactive: locus YAL013W, strain DEP1, hits give low values 0.999 | locus YAL021C, strain ccr4, hits give low values 0.977 | locus YAL026C, strain drs2, hits give low values 0.978 | locus YAL030W, strain snc1, hits give low values 0.994 | locus YBL061C, strain skt5, hits give low values 0.984 | locus YBR009C, strain hhf1, hits give low values 0.988 | locus YBR021W, strain FUR4, hits give low values 1.01 | locus YBR023C, strain chs3, hits give low values 0.994 | locus YBR171W, strain sec66, hits give low values 0.981 | locus YBR229C, strain ROT2, hits give low values 0.997 | locus YBR231C, strain swc5, hits give low values 0.974 | locus YBR279W, strain paf1, hits give low values 0.988 | locus YCL011C, strain gbp2, hits give low values 0.968 | locus YCL016C, strain dcc1, hits give low values 1.01 | locus YCL029C, strain bik1, hits give low values 0.972 | locus YCL061C, strain MRC1, hits give low values 1 | locus YCL069W, strain vba3, hits give low values 0.969 | locus YCR088W, strain abp1, hits give low values 1 | locus YDL005C, strain med2, hits give low values 0.97 | locus YDL035C, strain GPR1, hits give low values 0.986 | locus YDL040C, strain nat1, hits give low values 0.986 | locus YDL074C, strain BRE1, hits give low values 0.98 | locus YDL101C, strain DUN1, hits give low values 0.98 | locus YDL134C, strain PPH21, hits give low values 0.989 | locus YDL185W, strain tfp1, hits give low values 0.954 | locus YDL192W, strain arf1, hits give low values 0.974 | locus YDR001C, strain nth1, hits give low values 0.965 | locus YDR069C, strain doa4, hits give low values 0.959 | locus YDR101C, strain arx1, hits give low values 0.973 | locus YDR137W, strain rgp1, hits give low values 0.976 | locus YDR150W, strain NUM1, hits give low values 1 | locus YDR159W, strain sac3, hits give low values 0.969 | locus YDR162C, strain NBP2, hits give low values 0.992 | locus YDR195W, strain ref2 0.973 | locus YDR297W, strain sur2, hits give low values 0.996 | locus YDR318W, strain mcm21, hits give low values 0.949 | locus YDR335W, strain msn5, hits give low values 0.97 | locus YDR388W, hits give low values 0.973 | locus YDR392W, strain spt3, hits give low values 0.958 | locus YDR502C, strain sam2, hits give low values 0.96 | locus YEL003W, strain gim4, hits give low values 0.964 | locus YEL037C, strain rad23, hits give low values 0.983 | locus YEL061C, strain CIN8 (second series), hits give low values 0.962 | locus YEL061C, strain CIN8, hits give low values 0.996 | locus YER015W, strain faa2, hits give low values 0.977 | locus YER016W, strain bim1, hits give low values 0.984 | locus YER110C, hits give low values 0.971 | locus YER111C, strain swi4, hits give low values 0.995 | locus YER155C, strain BEM2, hits give low values 0.994 | locus YER167W, strain BCK2, hits give low values 0.997 | locus YFR010W, strain ubp6, hits give low values 0.975 | locus YGL078C, strain dbp3, hits give low values 0.984 | locus YGL086W, strain mad1, hits give low values 0.992 | locus YGL167C, strain pmr1, hits give low values 0.983 | locus YGL173C, strain kem1, hits give low values 0.996 | locus YGL227W, strain vid30, hits give low values 0.987 | locus YGL240W, strain doc1, hits give low values 0.965 | locus YGL248W, strain PDE1, hits give low values 0.996 | locus YGL253W, strain hxk2, hits give low values 0.969 | locus YGR135W, strain pre9, hits give low values 0.964 | locus YGR252W, strain gcn5, hits give low values 1.03 | locus YHR013C, strain ard1, hits give low values 0.954 | locus YHR027C, strain rpn1, hits give low values 0.982 | locus YHR030C, strain SLT2, hits give low values 0.986 | locus YHR079C, strain IRE1 (second series), hits give low values 0.96 | locus YHR079C, strain IRE1, hits give low values 0.953 | locus YHR094C, strain hxt1, hits give low values 0.971 | locus YHR129C, strain ARP1, hits give low values 0.995 | locus YHR142W, strain chs7, hits give low values 0.977 | locus YHR200W, strain rpn10, hits give low values 0.967 | locus YIL066C, strain RNR3, hits give low values 0.996 | locus YIL073C, strain SPO22, hits give low values 0.844 | locus YIL125W, strain kgd1, hits give low values 0.956 | locus YIR030C, strain dcg1, hits give low values 0.985 | locus YJL092W, strain hpr5, hits give low values 0.995 | locus YJL095W, strain BCK1 (second series), hits give low values 0.977 | locus YJL095W, strain BCK1, hits give low values 1.04 and 0.981 | locus YJL115W, strain asf1, hits give low values 0.972 | locus YJL129C, strain trk1, hits give low values 0.949 | locus YJL134W, strain LCB3, hits give low values 0.988 | locus YJL154C, strain vps35, hits give low values 0.972 | locus YJL164C, strain tpk1, hits give low values 0.987 | locus YJL166W, strain qcr8, hits give low values 0.983 | locus YJL168C, strain set2, hits give low values 0.974 | locus YJL187C, strain SWE1 (second series), hits give low values 0.991
active: locus YDR334W, strain swr1, hits give low values 0.897 | locus YER155C, strain BEM2 (second series), hits give low values 0.826
